# Compounds without any hit were thinned out: in the full panel of roughly 83,000, 20% have a hit.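 Results are percent growth after 48 hours of single-concentration exposure. 100 means growth as in untreated cells, lower positive values show inhibition; negative values down to -100 show cell death.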 Unmarked numbers belong to inactive results. Active and inactive are the calls of the source. Rule for the calls: active = growth percent below 10; inactive = the rest.
# System: SF-295 CNS
# Assay: NCI-60 one-dose screen, 48 h (100 = growth as untreated, 0 = no growth, -100 = all killed)
# Details: 10 µM
row,Compound,growth
1,CC12O[C@H](C[C@@H](OC(=O)c3ccccc3)[C@H]1O)n1c3ccccc3c3c4c(c5c6ccccc6n2c5c31)C(=O)NC4=O,45.8%
2,COc1ccc(-c2nc3ncccn3c2-c2nnc(-c3ccc(F)cc3)o2)cc1,97.1%
3,Nc1ccc2c(c1)C1(CCC2)NC(=O)NC1=O (stereo unspecified),108%
4,COc1cc(OC)cc(-c2cncn2-c2ccc(-c3nc4cc(OC)cc(OC)c4s3)cc2)c1,-22% (active)
5,Clc1ccc2c(NCCCNc3nccc(Nc4ccc(Br)cc4)n3)ccnc2c1,-84.9% (active)
6,O=C(Nc1cccc(Br)c1)c1cc(=O)[nH]c2ccccc12,112%
7,COc1cc(Nc2ccnc(NCCCNc3ccnc4cc(Cl)ccc34)n2)cc(OC)c1,-75.9% (active)
8,CN1CCC(CNc2cc(C3(C(=O)Nc4cc(C(=O)Nc5ccc(Cl)c(C(F)(F)F)c5)ccc4F)CC3)ncn2)CC1,-54.4% (active)
9,N#Cc1c(C#N)c(SSc2c(C#N)c(C#N)c(N)n2-c2ccccc2)n(-c2ccccc2)c1N,115%
10,Clc1ccc(Nc2ccnc(NCCNc3ccnc4cc(Cl)ccc34)n2)cc1,-58.9% (active)
11,Cc1cc(N(CCCNc2ccnc3cc(Cl)ccc23)Cc2ccc3c(c2)OCO3)nc(N2CCCCC2)n1,-67.6% (active)
12,CCCCN(CCCC)c1cc(C(=O)CCCCCN)c2ccccc2n1,-62.3% (active)

# System: SF-539 CNS
# Assay: as above
# Details: 10 µM
row,Compound,growth
1,Clc1ccc(Nc2ccnc(NCCCNc3ccnc4cc(Cl)ccc34)n2)cc1,-96.8% (active)
2,Oc1[nH]c2cc(Cl)ccc2c1/C=c1/ccc2c(c1)N=C(c1cc(F)cc(F)c1)N=2,3.76% (active)
3,CSc1nn(-c2ccccc2)c2ncnc(Oc3ccccc3)c12,98%
4,Cc1cc2c(C)c3cc(C)c(N)cc3nc2cc1N,19.4%
5,CCOC(=O)C1(CC(C)C)CCOC1=O (stereo unspecified),97.7%
6,COc1ccc(Nc2cc(C)nc(NCCCNc3ccnc4cc(Cl)ccc34)n2)cc1,-100% (active)
7,CCCCCCCCCCCCCCCC(=O)OC1[C@@H](OC(=O)CCCCCCCCCCCCCCC)[C@@H](C(=O)N[C@@H](CCCCN)C(=O)OC)O[C@H]1n1cnc2c(=O)[nH]c(NC(=O)C(C)C)nc21 (stereo partly specified),103%
8,COc1cc(Nc2ccnc(NCCNc3ccnc4cc(Cl)ccc34)n2)cc(OC)c1,-65.9% (active)
9,Cc1cc(Nc2ccc(Cl)cc2)nc(NCCCNc2ccnc3cc(Cl)ccc23)n1,-100% (active)
10,COc1cc2cc3c(nc2cc1OC)CCN3Cc1ccc(NC(=O)Nc2cc(C(F)(F)F)cc(C(F)(F)F)c2)cc1,86.8%
11,CC(C)=CCc1cc(O)cc2c1OC(C=C(C)C)C1=C2C(=O)C2=C(NCCS2(=O)=O)C1=O (stereo unspecified),-50.5% (active)
12,CC(C)=CCc1cc(O)cc2c1OC(C=C(C)C)C1=C2C(=O)C2=C(C1=O)S(=O)(=O)CCN2 (stereo unspecified),-19.2% (active)
13,COc1ccc(Nc2ccnc(NCCNc3ccnc4cc(Cl)ccc34)n2)cc1,-14.4% (active)
14,Cc1cc(Cl)nc(N(CCCNc2ccnc3cc(Cl)ccc23)Cc2cccs2)n1,3.33% (active)
15,COc1cc(Cl)cc(-c2nn(-c3cccc(NC(=O)Nc4cc(C(F)(F)F)cc(C(F)(F)F)c4)c3)cc2-c2ccncc2)c1,-17.7% (active)
16,CN(C)CCNC(=O)c1cccn2c(=O)c3cc4ccccc4cc3nc12,1.59% (active)
17,CC12O[C@H](C[C@@H](O)[C@H]1O)n1c3ccccc3c3c4c(c5c6ccccc6n2c5c31)C(=O)N(CCCN)C4=O,39.1%
18,CCCCCCCC(C)NCCO (stereo unspecified),105%
19,Cc1cc(N(CCCNc2ccnc3cc(Cl)ccc23)Cc2ccc3c(c2)OCO3)nc(N2CCOCC2)n1,-72.9% (active)
20,COc1cc(-c2nnc(-c3c(-c4ccc(F)cc4)nc4ccccn34)o2)cc(OC)c1OC,26.4%

row,Compound,growth
1,COc1ccc2c(c1)/C(=C\c1c[nH]c3ccc(OC)cc13)C(=O)N2,74.2%
2,NC(=O)CC1(c2ccccc2)CCCCC1,104%
3,COc1ccc(-c2nc3sccn3c2-c2nc3c([nH]2)C(=O)c2ccccc2C3=O)cc1,98%
4,Fc1ccc(-c2nnc(-c3c(-c4ccc(F)cc4)nc4ccccn34)o2)cc1,-10.1% (active)
5,CCN1CCCC1CNC(=O)c1ncc(-c2ccc(C(F)(F)F)cc2)c(NC2CCCCCC2)n1 (stereo unspecified),94.7%
6,Cc1ccc(Nc2cc(C)nc(NCCCNc3ccnc4cc(Cl)ccc34)n2)cc1,-96.9% (active)
7,Cn1c([N+](=O)[O-])cnc1/C=C1\Oc2ccccc2C1=O,-43.4% (active)
8,CC12O[C@H](C[C@@H](OC(=O)c3ccccc3)[C@H]1O)n1c3ccccc3c3c4c(c5c6ccccc6n2c5c31)C(=O)NC4=O,86.6%
9,COc1ccc(-c2nc3ncccn3c2-c2nnc(-c3ccc(F)cc3)o2)cc1,94.5%
10,Nc1ccc2c(c1)C1(CCC2)NC(=O)NC1=O (stereo unspecified),93%
11,COc1cc(OC)cc(-c2cncn2-c2ccc(-c3nc4cc(OC)cc(OC)c4s3)cc2)c1,62.6%
12,Clc1ccc2c(NCCCNc3nccc(Nc4ccc(Br)cc4)n3)ccnc2c1,-93.1% (active)
13,O=C(Nc1cccc(Br)c1)c1cc(=O)[nH]c2ccccc12,92%
14,COc1cc(Nc2ccnc(NCCCNc3ccnc4cc(Cl)ccc34)n2)cc(OC)c1,-98.5% (active)
15,CN1CCC(CNc2cc(C3(C(=O)Nc4cc(C(=O)Nc5ccc(Cl)c(C(F)(F)F)c5)ccc4F)CC3)ncn2)CC1,-57.2% (active)
16,N#Cc1c(C#N)c(SSc2c(C#N)c(C#N)c(N)n2-c2ccccc2)n(-c2ccccc2)c1N,103%
17,Clc1ccc(Nc2ccnc(NCCNc3ccnc4cc(Cl)ccc34)n2)cc1,-94.5% (active)
18,Cc1cc(N(CCCNc2ccnc3cc(Cl)ccc23)Cc2ccc3c(c2)OCO3)nc(N2CCCCC2)n1,-87.7% (active)
19,CCCCN(CCCC)c1cc(C(=O)CCCCCN)c2ccccc2n1,83.6%

# From PubChem BioAssay (NCI)
